Assay results reported in PubChem BioAssay AID540333 (Southern Research Specialized Biocontainment Screening …, 2011).
Out of some 10,000 compounds screened, about 320 (3.2%) were called active. For the sample, actives were picked, then their nearest neighbours and some compounds at random. Values without a mark were called inactive. No stated cut-off is given here; in the data, active means CPE inhibition mostly above about 9.1% (no sharp cut-off); inactive means mostly below about 7.2%.

Experiment: Dengue virus cytopathic effect inhibitors, cell-based, CPE readout, HTS (AID 540333)
Settings: Dengue virus CPE inhibition in host cells, at 20 µM; stronger effect = higher value

SMILES | CPE inhibition
COc1cc(CN(C2CCCCC2C)S(=O)(=O)c2ccc(S(=O)(=O)NC3CC3)cc2)cc(OC)c1OC (stereo unspecified) | 19.9% (active)
CCOC(=O)[C@H]1[C@H]2COc3ccc(Cl)cc3[C@@H]2N2C(=O)c3cc(F)c(F)cc3NC(=O)[C@@]12C | 18% (active)
Cc1cccn2c(=O)c(/C=C(\C#N)C(N)=O)c(N3CCN(Cc4ccc5c(c4)OCO5)CC3)nc12 | 0.905%
COc1ccccc1NCc1ccc([N+](=O)[O-])s1 | inactive
Cc1cc(C)c(-c2csc(NC(=O)c3n[nH]c(=O)c4ccccc34)n2)c(C)c1 | 2.35%
COc1ccc(CCNC(=O)COc2ccc(S(=O)(=O)NC3CCCCC3)cc2Cl)cc1OC | 2.27%
Cc1cccc(/C=N/Nc2cc(N3CCOCC3)nc(N3CCOCC3)n2)c1 | inactive
Cc1ccccc1N1CCN(C(=S)c2ccc([N+](=O)[O-])cc2)CC1 | inactive
O=C(NC(=S)Nc1nc2c(s1)CCCC2)c1ccc(C(=O)c2ccccc2)cc1 | 11.3% (active)
COc1cc(NC(=S)NC(=O)CC(C)C)ccc1NC(=O)c1cc2ccccc2o1 | 0.02%
CCOC(=O)C(C)(C)N(Cc1ccccc1C)S(=O)(=O)c1ccc(Cl)c([N+](=O)[O-])c1 | 7.12%
CC(=O)CSc1ccc(C(=O)O)cn1 | 0.685%
Cc1ccc(C(=O)O/N=C(\N)c2cccnc2)cc1[N+](=O)[O-] | 1.06%
CCN(Cc1ccccc1)c1ccc(/C=N/N=C(N)N)cc1 | inactive
COc1ccc(C(=O)NCC(=O)OCC(=O)N2CCN(S(=O)(=O)c3ccccc3)CC2)cc1 | inactive
O=C(NNS(=O)(=O)c1ccc(Cl)cc1)c1ccc(S(=O)(=O)N2CCCCC2)cc1 | inactive
Cn1cccc1CC(=O)N/N=C/C=C/c1ccccc1 | 0.02%
COc1ccc(NS(=O)(=O)c2ccc(N3CCOCC3)c(NC(=O)c3ccc(OC)cc3)c2)cc1 | inactive
N#Cc1ccc(COC(=O)CSc2nnc(N)s2)cc1 | 0.615%

SMILES | CPE inhibition
COC(=O)N1[C@H](C)C=C[C@]1(Cc1ccccc1)C(=O)NCCCNc1ncc(C(F)(F)F)cc1Cl | 9.39% (active)
CCCCOC(=O)c1ccc(NC(c2ccc(C)cc2)P(=O)(OC)OC)cc1 (stereo unspecified) | 41.4% (active)
C=CCOC(=O)C1=C[C@@H](c2ccc(C(F)(F)F)cc2)C[C@@H](OCCCCO)O1 | 0.15%
CCN(CC)S(=O)(=O)c1cccc(NC(=O)CCSc2ccc(Cl)cc2)c1 | 11% (active)
Cc1ccccc1Nc1nc(N)nc(COC(=O)c2ccc(O)cc2)n1 | inactive
Cc1ccc(S(=O)(=O)N(C)Cc2ccc(C(=O)N/N=C/c3ccc(OC(F)F)cc3OC(F)F)cc2)cc1 | 2.12%
COc1ccc(CCN=C(N)NS(=O)(=O)c2ccc3ccccc3c2)cc1 | inactive
Cc1ccc(NC2=C(Cl)C(=O)OC2OC(=O)c2ccco2)cc1C (stereo unspecified) | 14% (active)
CN(C)c1ccc(/C=C2\SC(=O)N(CC(O)Cn3c4ccccc4c4ccccc43)C2=O)cc1 (stereo unspecified) | 2.39%
O=C1C(Cc2ccc(Br)cc2)SC(=Nc2ccccc2)N1c1ccccc1 (stereo unspecified) | 12.3% (active)
O=C(COC(=O)c1cc(-c2ccccc2Cl)nc2ccccc12)Nc1ncc(C(F)(F)F)cc1Cl | inactive
O=C1C=C(c2ccc(Cl)c(C(F)(F)F)c2)C[C@@H](c2ccc3c(c2)OCO3)C1 | 7.58%
O=C1[C@@H]2[C@@H]3C[C@@H]([C@H]4ON=C(c5ccc(Cl)cc5)[C@@H]34)[C@@H]2C(=O)N1C1CCCCC1 | 10.9%
Cc1c(Cl)cccc1NCC(=O)Nc1ccc(Cl)cc1F | 4.37%
C[C@H](NC(=O)c1ncn(C)c1C(=O)N[C@@H](C)c1ccccc1)c1ccccc1 | 0.505%
CCOC(=O)C(C)(C)N(Cc1cccc(C)c1)S(=O)(=O)c1ccc(Cl)c([N+](=O)[O-])c1 | 7.24%
CCCCNc1c(-c2cccc(-c3ccc(OC)cc3)c2)nc2cc(C)ccn12 | inactive
Cc1cc(-c2n[nH]c(=S)n2/N=C/c2cccc([N+](=O)[O-])c2)n[nH]1 | 0.265%
CCn1cc([N+](=O)[O-])c(C(=O)Nc2ccn(C34CC5CC(CC(C5)C3)C4)n2)n1 | 0.05%

SMILES | CPE inhibition
COc1cc(C(=O)OCC(=O)Nc2ccc(SC(F)F)cc2)cc(OC)c1OC | inactive
COc1cccc(NC(=O)CN2C(=O)C(c3ccc(C)cc3)=NC23CCCCCC3)c1 | 3.59%
Cc1nn(-c2ccccc2)c(N2CCCC2)c1/C=N/NC(=O)c1ccccc1O | inactive
CC1CCCN(S(=O)(=O)c2ccc(Br)s2)C1 (stereo unspecified) | 0.775%
COC(=O)c1ccc(CNC(=O)COC(=O)C2CCC(C(C)(C)C)CC2)cc1 (stereo unspecified) | 0.91%
Cc1cccc([C@@H]2[C@@H]3C(=O)N(Cc4ccccc4)C(=O)[C@@H]3[C@]3(CC(C)C)C(=O)N(c4cccc(Br)c4)C(=O)N23)c1 | 1.25%
COc1ccc(C(=O)NC(=S)N(CCC(C)C)c2c(N)n(Cc3ccccc3)c(=O)[nH]c2=O)cc1 | 0.675%
CCOC(=O)c1c(C)[nH]c(C(=O)N/N=C\c2ccccc2Cl)c1C | 3.76%
Cc1c(Cl)cccc1NC(=S)NCc1cccn1C | 0.255%
O=C(O)CCC(=O)OCc1c(-c2ccccc2)ncc2ccccc12 | 1.18%
Cc1ccccc1N=Cc1cc2c(cc1O)OC(N)=C(C#N)C2c1ccccc1 (stereo unspecified) | 0.055%
COc1ccc(CCC(=O)OCC(=O)Nc2ccc(C)c(S(=O)(=O)N(C)C)c2)cc1 | 0.745%
Cc1cc(C)nc(NS(=O)(=O)c2ccc(NC(=O)C3(c4ccccc4)CCCC3)cc2)n1 | inactive
COC(=O)C1=C(NC(=O)COc2ccc3ccccc3c2)CCS1 | 1.12%
N/C(=N\OC(=O)Cc1ccccc1[N+](=O)[O-])c1ccncc1 | 0.175%
COc1ccccc1CNC(=O)C(Cc1c[nH]c2ccccc12)NC(=O)OCc1ccccc1 (stereo unspecified) | 6.32%
CCOC(=O)c1c(NC(=O)C2=C(C)NC(=S)NC2c2ccc(F)cc2F)sc(C)c1C (stereo unspecified) | 32.4% (active)
O=C1[C@@H]2[C@@H]3C[C@@H]([C@H]4ON=C(c5ccc(Cl)cc5Cl)[C@@H]34)[C@@H]2C(=O)N1C1CCCCC1 | 14.8% (active)
